# Measurements from PubChem BioAssay (NCATS).
# Values joined by “and” are separate entries in the source; they are usually repeats but may differ in a detail not shown here. Equal values may be shown once. Inconclusive results are not listed. Where a call stands in place of a potency, no number is given. Active and inactive are the calls of the source. Unless noted, the call rests on the fitted dose curve; in most records, active means well fitted curve in the direction sought with a large enough effect; inconclusive means small, poorly fitted or top-dose-only effect, or another doubt; inactive means no such curve, though single readings can be large; an effect the other way counts as inactive or inconclusive.
# Assays:
# [1] = Cell Viability - N2a (AID 540); conditions: N2a mouse neuroblastoma cell viability; activity change, negative = cytotoxicity: at 92.2 µM (top of the series);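 further: cells exposed to compound for 40 h at 37 °C; nearly all actives have a fitted effect of over 45% in size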
# Method in brief: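 Cytotoxicity was scored as loss of cellular ATP in N2a cells, a mouse neuroblastoma line. Compounds are applied in a qHTS concentration series for 40 hr at 37 °C.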
# [2] = Cellular Toxicity (caspase-3) BJ (AID 658); conditions: Potency: caspase-3 activation
# Method in brief: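 Caspase-Glo 3/7 luminescence, read 1 hr after reagent at room temperature, in normal BJ fibroblasts exposed 16 hours at 37 °C. AC50 values from Hill-equation concentration-response, scaled between DMSO basal and 10 uM staurosporine as 100%.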
# [3] = Cellular Toxicity (caspase-3) Hek293 (AID 664); conditions: HEK293 caspase-3 activation, DMSO = 0%, 100 µM tamoxifen = 100%; at 92.2 µM (top of the series);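 further: cells exposed to compound for 16 h at 37 °C before readout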
# Method in brief: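 qHTS, HEK293 (human embryonic kidney), 16 h cpd exposure in complete medium. Caspase-3/7 activation = luminescence increase; normalized to DMSO/100 uM tamoxifen; Hill-fit AC50.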
# [4] = MultiTox-Fluor Cytotoxicity Assay - LYMP1-001 - Live Cells (AID 947)
# [5] = Cell Viability - LYMP2-017 (AID 972);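 further: cells exposed to compound for 24 hours at 37 °C; nearly all actives have a fitted effect of over 55% in size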
# Method in brief: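 Cytotoxicity is scored as a concentration-dependent drop in cellular ATP in a human lymphoblastoid line after 24 hr treatment at 37 C. Values are AC50s from Hill-equation modelling.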
# [6] = Cell Viability - LYMP2-007 (AID 979);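 further: cells exposed to compound for 24 h before reading; nearly all actives have a fitted effect of over 60% in size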
# Method in brief: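 Cells are seeded at 2500 per well and rested 5 hr. Compounds are then added over a concentration series for 24 hr at 37 C. CellTiter-Glo is added for 30 min at room temperature before luminescence reading.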
# [7] = Cell Viability - LYMP2-018 (AID 985);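 further: compound exposure lasted 24 hr at 37 °C; nearly all actives have a fitted effect of over 50% in size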
# Method in brief: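 Seed 2500 lymphoblastoid cells per well, incubate 5 hr at 37 C, add compound and incubate 24 hr at 37 C, add CellTiter-Glo, wait 30 min at room temperature, then read luminescence.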
# [8] = Cell Viability - LYMP2-020 (AID 986);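 further: cells exposed to compound for 24 h at 37 °C; nearly all actives have a fitted effect of over 55% in size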
# Method in brief: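 Seed 2500 cells per well and incubate 5 hr at 37 C. Add compounds at a concentration series and incubate 24 hr at 37 C. Add CellTiter-Glo, wait 30 min at RT, read luminescence, and fit a Hill curve for AC50.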
# [9] = molecular target: Bile acid receptor (Homo sapiens) (UniProt Q96RI1); assay: qHTS assay for small molecule antagonists of farnesoid X receptor signaling (AID 588526; calls by dose curve)
# Bile acid receptor (Homo sapiens), sequence (Q96RI1 whole entry, looked up): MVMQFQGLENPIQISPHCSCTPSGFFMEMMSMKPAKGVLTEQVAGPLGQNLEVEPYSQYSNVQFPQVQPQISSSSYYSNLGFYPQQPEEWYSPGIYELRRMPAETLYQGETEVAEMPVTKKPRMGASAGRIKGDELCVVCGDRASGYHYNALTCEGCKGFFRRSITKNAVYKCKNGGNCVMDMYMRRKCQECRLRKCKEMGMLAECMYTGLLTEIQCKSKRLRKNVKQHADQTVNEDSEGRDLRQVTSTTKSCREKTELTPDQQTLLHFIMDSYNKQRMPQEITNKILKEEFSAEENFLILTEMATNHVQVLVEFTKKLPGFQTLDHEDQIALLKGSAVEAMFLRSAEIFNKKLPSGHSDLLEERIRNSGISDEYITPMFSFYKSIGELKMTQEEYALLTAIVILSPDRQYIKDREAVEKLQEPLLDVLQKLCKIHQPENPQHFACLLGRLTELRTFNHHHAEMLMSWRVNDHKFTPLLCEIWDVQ
# Method in brief: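 Beta-lactamase reporter antagonist mode: HEK293T FXR-UAS-bla cells, titrated compound, CDCA stimulation, 16 h 37 C, CCF4 dye 2 h RT. Data normalized to CDCA 50 uM and DMSO; Hill-fit IC50.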
# [10] = molecular target: Glucocorticoid receptor (Homo sapiens) (UniProt P04150); assay: qHTS assay for small molecule antagonists of glucocorticoid receptor signaling (AID 588533; active means well fitted inhibition curve with a large enough effect in the signal ratio, with a control signal flat, not every such curve was filed as active; the % refers to the signal ratio;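 further: cells stimulated with 2 nM dexamethasone as agonist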)
# Glucocorticoid receptor (Homo sapiens), sequence (P04150 whole entry, looked up): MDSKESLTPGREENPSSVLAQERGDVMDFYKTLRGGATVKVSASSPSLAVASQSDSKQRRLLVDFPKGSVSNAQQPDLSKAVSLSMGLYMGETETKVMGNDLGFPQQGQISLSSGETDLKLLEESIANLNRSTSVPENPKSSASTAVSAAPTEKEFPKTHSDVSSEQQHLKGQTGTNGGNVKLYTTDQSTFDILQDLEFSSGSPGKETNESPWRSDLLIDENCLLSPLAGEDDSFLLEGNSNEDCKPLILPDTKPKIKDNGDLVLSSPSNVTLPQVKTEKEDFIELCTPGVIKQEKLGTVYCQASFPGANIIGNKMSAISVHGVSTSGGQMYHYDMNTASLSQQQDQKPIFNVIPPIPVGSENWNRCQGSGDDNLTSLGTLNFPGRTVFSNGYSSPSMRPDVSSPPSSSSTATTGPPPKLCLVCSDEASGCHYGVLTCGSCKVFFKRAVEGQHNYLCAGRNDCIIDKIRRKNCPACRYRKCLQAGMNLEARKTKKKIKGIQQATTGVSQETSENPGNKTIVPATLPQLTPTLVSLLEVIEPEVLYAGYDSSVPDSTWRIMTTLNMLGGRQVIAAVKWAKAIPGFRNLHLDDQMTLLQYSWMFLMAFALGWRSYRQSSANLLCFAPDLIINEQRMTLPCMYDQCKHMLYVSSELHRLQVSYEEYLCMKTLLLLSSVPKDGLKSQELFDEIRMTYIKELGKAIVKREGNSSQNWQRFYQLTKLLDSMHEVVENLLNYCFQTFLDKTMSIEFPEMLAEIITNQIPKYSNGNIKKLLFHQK
# Method in brief: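 Antagonist-mode qHTS: compound titrations added to GRE-bla HeLa cells, then dexamethasone 2 nM final; 18 h, 37 C. CCF4 FRET fluorescence normalized to dexamethasone and DMSO; IC50 from Hill fit.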
# [11] = qHTS assay for small molecule antagonists of peroxisome proliferator-activated receptor delta signaling (AID 588535); conditions: HEK293T PPARd-UAS-bla, beta-lactamase FRET ratio, 18 h; 460 nm channel;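 further: cells co-treated with a PPAR-delta agonist as stimulator during compound exposure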
# Method in brief: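 Titrations were run on PPAR-delta-UAS-bla HEK293T cells in charcoal/dextran-stripped serum, incubated 18 h at 37 C. CCF4 fluorescence (460/530 nm) after 2 h RT; Hill equation yields IC50 and maximal response.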
# [12] = molecular target: Peroxisome proliferator-activated receptor gamma (Homo sapiens) (UniProt P37231); assay: qHTS assay for small molecule agonists of peroxisome proliferator-activated receptor gamma signaling (AID 588536; active means well fitted curve in the direction sought with a large enough effect in the signal ratio, with a control signal flat, not every such curve was filed as active; the % refers to the signal ratio)
# Peroxisome proliferator-activated receptor gamma (Homo sapiens), sequence (P37231 whole entry, looked up): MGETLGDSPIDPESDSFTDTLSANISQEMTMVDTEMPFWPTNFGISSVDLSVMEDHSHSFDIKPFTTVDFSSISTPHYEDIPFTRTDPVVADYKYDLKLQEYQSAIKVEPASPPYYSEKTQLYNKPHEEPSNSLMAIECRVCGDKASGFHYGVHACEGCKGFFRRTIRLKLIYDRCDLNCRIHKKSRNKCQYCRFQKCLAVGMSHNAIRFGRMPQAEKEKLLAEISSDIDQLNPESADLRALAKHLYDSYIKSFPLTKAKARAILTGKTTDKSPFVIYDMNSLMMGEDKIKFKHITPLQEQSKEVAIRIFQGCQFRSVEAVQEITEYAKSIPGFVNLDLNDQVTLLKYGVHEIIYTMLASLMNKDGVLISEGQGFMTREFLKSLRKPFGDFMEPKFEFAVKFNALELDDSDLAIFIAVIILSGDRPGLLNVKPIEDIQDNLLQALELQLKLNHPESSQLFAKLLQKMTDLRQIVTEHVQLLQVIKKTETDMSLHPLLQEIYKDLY
# Method in brief: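 Beta-lactamase reporter read-out: CCF4 fluorescence (ex 405, em 460/530 nm) after 2 h at RT. HEK293 GeneBLAzer cells were treated for 16 h at 37 C. Hill fits gave EC50 and efficacy versus 2 uM rosiglitazone (100%) and DMSO (0%).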
# [13] = molecular target: Peroxisome proliferator-activated receptor gamma (Homo sapiens) (UniProt P37231); assay: qHTS assay for small molecule antagonists of peroxisome proliferator-activated receptor gamma signaling (AID 588537; active means well fitted inhibition curve with a large enough effect in the signal ratio, with a control signal flat, not every such curve was filed as active; the % refers to the signal ratio;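 further: reporter cells co-stimulated with 50 nM rosiglitazone agonist during compound treatment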)
# Method in brief: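 Antagonist-mode β-lactamase reporter screen run as a titration series. HEK293 PPARγ-UAS-bla cells are stimulated with rosiglitazone (50 nM final) for 16 h, then CCF4 is read at 460/530 nm. Data are scaled between DMSO and rosiglitazone and fitted to the Hill equation.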
# [14] = qHTS assay for cell viability of HEK293 cells (AID 743288); conditions: ATP luminescence (CellTiter-Glo), 18 h; max response: stronger effect = lower value; further: nearly all actives have a fitted effect of over 50% in size
# Method in brief: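 Quantitative high-throughput screen: compounds were pinned onto parental HEK293 cells (2,000 per well) after a minimum 5 h settling at 37 C, incubated 18 h at 37 C, and intracellular ATP measured by luciferase luminescence.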
# [15] = Cellular Toxicity (caspase-3) Jurkat (AID 655); conditions: Jurkat caspase-3 activation, luminescence; caspase-3 activation: at 92.2 µM (top of the series), DMSO = 0%, tamoxifen = 100%;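 further: cells exposed to compound for 16 h at 37 °C before reading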
# Method in brief: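 Caspase 3/7 activation is scored as increased luminescence in Jurkat cells cultured with compound for 16 hours in complete medium. AC50 values come from Hill fits of qHTS concentration-response data normalized to DMSO and 100 uM tamoxifen controls.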
# [16] = molecular target: Estrogen receptor (Homo sapiens) (UniProt P03372); assay: qHTS assay for small molecule agonists of estrogen receptor alpha signaling (AID 588514; calls by dose curve; further: nearly all actives have a fitted effect of over 70% in size)
# Estrogen receptor (Homo sapiens), sequence (P03372 whole entry, looked up): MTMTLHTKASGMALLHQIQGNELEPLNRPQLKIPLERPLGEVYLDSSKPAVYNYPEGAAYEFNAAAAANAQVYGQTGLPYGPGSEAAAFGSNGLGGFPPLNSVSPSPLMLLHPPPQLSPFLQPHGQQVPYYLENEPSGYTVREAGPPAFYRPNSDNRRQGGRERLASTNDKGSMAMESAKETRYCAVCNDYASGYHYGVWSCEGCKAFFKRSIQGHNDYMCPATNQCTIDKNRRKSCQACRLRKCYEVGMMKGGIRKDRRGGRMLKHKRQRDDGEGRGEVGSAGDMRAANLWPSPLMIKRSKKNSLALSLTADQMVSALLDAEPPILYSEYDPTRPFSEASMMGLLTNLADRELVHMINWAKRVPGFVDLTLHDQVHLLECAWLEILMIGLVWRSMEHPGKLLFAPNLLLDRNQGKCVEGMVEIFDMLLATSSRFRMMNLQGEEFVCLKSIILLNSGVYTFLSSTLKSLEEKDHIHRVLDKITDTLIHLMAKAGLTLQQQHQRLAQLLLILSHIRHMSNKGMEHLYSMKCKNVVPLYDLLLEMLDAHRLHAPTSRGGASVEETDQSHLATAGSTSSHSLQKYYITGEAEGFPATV
# Method in brief: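 Efficacy is expressed against 20 nM 17-beta-estradiol (100%) and DMSO basal (0%); EC50 from Hill equation. Assay: beta-lactamase reporter in ER-alpha-UAS-bla HEK 293 cells, 18 h compound incubation, CCF4 detection.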
# [17] = molecular target: Retinoic acid receptor RXR-alpha (Homo sapiens) (UniProt P19793); assay: qHTS assay for small molecule agonists of retinoid X receptor alpha signaling (AID 588544; calls by dose curve)
# Retinoic acid receptor RXR-alpha (Homo sapiens), sequence (P19793 whole entry, looked up): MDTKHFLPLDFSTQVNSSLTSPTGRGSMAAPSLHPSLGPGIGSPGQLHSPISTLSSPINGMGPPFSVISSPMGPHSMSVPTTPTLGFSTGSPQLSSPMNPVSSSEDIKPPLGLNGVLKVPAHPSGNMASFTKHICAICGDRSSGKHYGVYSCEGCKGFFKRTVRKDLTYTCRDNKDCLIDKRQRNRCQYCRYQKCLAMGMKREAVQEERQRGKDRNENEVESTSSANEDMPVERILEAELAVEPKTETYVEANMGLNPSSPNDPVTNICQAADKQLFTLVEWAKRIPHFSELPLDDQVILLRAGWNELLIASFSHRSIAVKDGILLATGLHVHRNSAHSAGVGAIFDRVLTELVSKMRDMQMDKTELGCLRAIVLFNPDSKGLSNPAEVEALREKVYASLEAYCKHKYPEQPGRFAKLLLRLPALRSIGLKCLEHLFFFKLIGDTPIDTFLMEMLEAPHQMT
# [18] = Cell Viability - H-4-II-E (AID 543);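 further: cells exposed to compound for 40 hours; nearly all actives have a fitted effect of over 35% in size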
# Method in brief: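 Cells seeded at 1500 per well and rested 5 hr; compounds added; 40 hr incubation at 37 °C; CellTiter-Glo added, 20 min at room temperature; luminescence read. Hill-equation fits gave AC50.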
Structure (SMILES),"activity change, negative = cytotoxicity [1]",Potency [2],caspase-3 activation [3],Potency [4],Potency [5],Potency [6],Potency [7],Potency [8],Potency [9],Potency [10],max response [11],outcome [12],Potency [13],max response [14],Potency [15],Potency [16],Potency [17],Potency [18]
CN(C)c1ccc(Cc2ccc(N(C)C)cc2)cc1,-41% (inactive),inactive,2.63% (inactive),inactive,inactive,inactive,inactive,inactive,inactive,inactive,11.4% and 3.82%,inactive,inactive,-15.2% (inactive) and -24.3% (inactive),,,,
Cc1ccc(C(=O)O)cc1[N+](=O)[O-],4.91% (inactive),inactive,-1.69% (inactive),,inactive,inactive,,,,,,inactive,inactive,1.99% (inactive),inactive,inactive,inactive,
Cc1ccc(N)cc1[N+](=O)[O-],-8.48% (inactive),inactive,-1.57% (inactive),inactive,,,inactive,inactive,,inactive,35.9%,inactive,inactive,4.69% (inactive),inactive,,inactive,inactive
C1CCCNCC1,,inactive,2.08% (inactive),inactive,inactive,,inactive,,,inactive,-36.7%,inactive,,-3.87% (inactive),inactive,inactive,inactive,inactive
c1ccc(CSCc2ccccc2)cc1,-17.4% (inactive),inactive,,inactive,inactive,inactive,inactive,,,inactive,13.7%,inactive,inactive,,,,inactive,inactive
O=C(OCc1ccccc1)c1ccccc1O,,,,,inactive,inactive,inactive,inactive,,inactive,2.34% and -10.8%,,,9.47% (inactive) and -5.04% (inactive),inactive,inactive,inactive,inactive
O=[N+]([O-])c1ccccc1Nc1ccccc1,-9.33% (inactive),inactive,-0.0405% (inactive),inactive,inactive,inactive,inactive,,,inactive,,inactive,,-4.25% (inactive),,inactive,inactive,
Cc1cc(=O)oc2cc(O)cc(O)c12,-0.482% (inactive),,-0.488% (inactive),inactive,,,inactive,inactive,inactive,inactive,,inactive,,-8.02% (inactive),inactive,,,
c1ccc2ncccc2c1,-5.79% (inactive),inactive,-0.104% (inactive),inactive,,inactive,,inactive,,inactive,41.8%,inactive,,,,inactive,,inactive
COc1ccc([N+](=O)[O-])cc1N,,inactive,-2.76% (inactive),inactive,,inactive,inactive,inactive,inactive,inactive,74.5% and 5.37%,inactive,,-2.82% (inactive) and -3.03% (inactive),,inactive,,
COc1ccc(C(=O)Nc2ccccc2)cc1[N+](=O)[O-],,,,inactive,,inactive,,,inactive,inactive,,inactive,inactive,,inactive,,,
OC1CCCCC1,-3.26% (inactive),,-0.682% (inactive),inactive,inactive,inactive,inactive,,,,23.6%,inactive,inactive,10.8% (inactive),,inactive,inactive,
CCCCNCC,-1.46% (inactive),inactive,-0.76% (inactive),inactive,inactive,,inactive,,,inactive,-21.4%,inactive,,-3.61% (inactive),inactive,inactive,inactive,
O=[N+]([O-])c1cccc(I)c1,-10.4% (inactive),inactive,,,inactive,,,,,inactive,12.5%,inactive,,,,inactive,inactive,inactive
CCNC(=S)NCC,-22% (inactive),inactive,-2.38% (inactive),inactive,inactive,inactive,inactive,inactive,,,61.6%,inactive,inactive,-6.53% (inactive),inactive,inactive,inactive,inactive
Cc1c(N)cccc1Cl,-8.37% (inactive),inactive,,,,,inactive,,inactive,inactive,-10%,inactive,,0.674% (inactive),inactive,inactive,,inactive
CCCCCCN,,,1.72% (inactive),inactive,inactive,,inactive,,,,,,,,inactive,inactive,inactive,inactive
CC(=O)c1ccc(Cl)c(Cl)c1Cl,,inactive,0.887% (inactive),inactive,inactive,,,inactive,,inactive,,inactive,,4.03% (inactive),inactive,inactive,,inactive
CCCCCCCCC1CO1 (configuration not stated),-1.38% (inactive),inactive,0.315% (inactive),,inactive,inactive,,inactive,inactive,inactive,-10.9%,inactive,inactive,4.27% (inactive),inactive,,inactive,inactive
